# Whole data set: some 33,000 sequences, median “E-score (-0.5 to 0.5)” near -0.0014, cut for the highest 2% near 0.25. The sample as a whole holds a higher share of the highest values than the screen did.
# Target: T1, Cad1 (UniProt P24813)
# T1 sequence: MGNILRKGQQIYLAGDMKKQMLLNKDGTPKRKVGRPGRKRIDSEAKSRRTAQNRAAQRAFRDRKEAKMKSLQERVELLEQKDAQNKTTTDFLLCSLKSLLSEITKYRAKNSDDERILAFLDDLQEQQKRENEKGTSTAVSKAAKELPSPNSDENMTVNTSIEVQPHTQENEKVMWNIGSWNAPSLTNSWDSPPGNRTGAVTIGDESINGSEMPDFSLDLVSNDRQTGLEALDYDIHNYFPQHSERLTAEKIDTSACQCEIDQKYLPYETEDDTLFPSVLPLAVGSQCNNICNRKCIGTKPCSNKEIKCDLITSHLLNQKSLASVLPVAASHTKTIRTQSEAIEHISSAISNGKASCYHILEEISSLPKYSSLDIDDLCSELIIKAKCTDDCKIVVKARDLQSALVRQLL
# Assay: PBM E-score (8-mer binding enrichment) (E-score (-0.5 to 0.5)); higher = stronger / more preferred TF binding
# Conditions: protein concentration: 100 nM; construct: GST-full length
# Description: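 Universal 'all 10-mer' protein binding microarrays (Agilent AMADID 015681) probed with GST-tagged S. cerevisiae TFs (full-length or DBD) made by in vitro transcription/translation (PURExpress), about 100-200 nM. Bound TF was detected with fluorescent anti-GST. Each ungapped 8-mer (which stands for itself and its reverse complement) is scored by the PBM enrichment score (E-score), a modified Wilcoxon-Mann-Whitney statistic from -0.5 to +0.5, computed with the Universal PBM Analysis Suite. Scale: above 0.35 generally sequence-specific binding.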
row,Sequence,PBM E-score
1,CACGAACA,0.249
2,TACTACTA,0.157
3,ATAAACCC,0.0626
4,GGCCTTAC,-0.166
5,ATGTCAGA,-0.0566
6,CGCCCTGC,-0.128
7,GTCCGTTA,0.199
8,AAGTGTTA,0.0352
9,CTTGAATA,0.118
10,ATACTTCA,-0.0179
11,ATAATTGA,0.149
12,TTCGACAA,0.0549
13,AATCGTGA,0.0886
14,AAGATGTC,-0.188
15,TCACAAAA,0.253
16,AGCTCGCC,-0.0374
17,AGTCAGGC,0.294
18,ATTAGTTA,0.362
19,ATCGCGAA,0.243
20,ATATTATC,0.096
21,CAACTGTC,0.0813
22,CGACCTAC,-0.126
23,TCATTAAA,0.265
24,AGTAATCC,0.229
25,AACCTGCG,-0.142
26,AACAAATA,0.186

row,Sequence,PBM E-score
1,AAATTATC,0.246
2,AGAAAGCC,-0.051
3,GACTCAAA,-0.0319
4,AATTTGCG,0.173
5,CGGCTGTA,-0.112
6,ACACTTTA,0.0868
7,ACCAATAG,-0.201
8,AATACTCC,-0.123
9,GTTTATGA,0.142
10,ACTTCACT,-0.00075
11,CAGGCTAA,-0.266
12,CGCTAGCA,-0.0293
13,ATGCCTTA,-0.158
14,TGTACACA,0.256
15,CCCAGACA,-0.108
16,GGCTGATA,-0.0873
17,AGAAAGAA,0.0147
18,ACGTAATA,0.311
19,ATTAATGC,0.167
20,GCTGACAA,0.412
21,AATGGCCC,-0.158
22,GTTGCAGA,-0.0187
23,TGCGGCCA,-0.03
24,GTAATTAA,0.218
25,AAGCGCGG,-0.0419
26,AGTCGGCG,0.0599

row,Sequence,PBM E-score
1,ACTAACAC,0.184
2,ATTCCCTG,0.117
3,TCAGAAAA,-0.145
4,AGGCAGAG,-0.0635
5,CTCGTAAA,0.0173
6,ATATCGCC,0.0776
7,AGCGTAAA,0.0495
8,AGCGCTTC,0.122
9,ATTACCAC,0.161
10,CCGCGAAA,0.0147
11,CGGCGCGA,0.203
12,ATTGTCCA,0.132
13,CCCCCTGA,-0.414
14,AATAACGG,0.253
15,ACCTCGGG,-0.173
16,ATTGCTTA,0.176
17,CGCGCGGA,0.212
18,AGCGATCG,0.216
19,ATCCCTTG,-0.131
20,GTATTCAA,0.14
21,AACTTATA,0.257
22,ACGGCCCT,-0.0728
23,TAATCGAA,0.35
24,GCGCGCGA,0.265
25,GATTTCTA,0.123
26,ACAAATGC,0.255

row,Sequence,PBM E-score
1,AATCAGCG,0.211
2,CGTCCGTA,-0.0771
3,ATCGCCCG,-0.0312
4,ACATCGAA,0.169
5,ATAGACCG,-0.0498
6,CGCATAGA,0.0454
7,AAATATTG,0.249
8,CCTGATGA,0.0887
9,CGACCCGC,0.0365
10,AATATTCT,0.126
11,TAGCGCCA,0.0297
12,CAAGAACA,0.0216
13,AGATTACG,0.252
14,CAGATGCC,-0.141
15,CATATTTA,0.232
16,AAGTCGAC,0.256
17,ATTACAAT,0.104
18,GATTAGGA,-0.0959
19,ATCAATTG,0.186
20,AGGACGCG,-0.00704
21,GTCATGAC,0.288
22,GCGCATTA,0.265
23,ATAACAAG,0.205
24,CTGGCCAC,0.00652
25,CCCACGGA,-0.117
26,TGCGCGCA,0.301

row,Sequence,PBM E-score
1,TACGCTCA,-0.0567
2,AATCGGAT,0.283
3,ACGTTAAC,0.102
4,TGCTGAAA,-0.0176
5,AAGTATGG,0.00171
6,GTCTAGTA,0.0789
7,ACTGACCA,-0.105
8,GGTAATTA,0.186
9,ATTATAAG,0.186
10,GGCTATTA,0.175
11,CTAGACCA,0.00762
12,CCCGCGGA,0.0649
13,ATTGAATC,-0.0423
14,ATCCGGAC,0.131
15,CGCTGTAG,-0.0927
16,AGCTACTA,0.0659
17,CACAGTAG,-0.0343
18,GTAATATA,0.327
19,ATGCGCAT,0.334
20,ACACCAAA,0.254
21,CAGGGTCC,-0.134
22,ACTAATAC,0.301
23,GCGTAATA,0.142
24,GACAAAGA,0.276
25,ATAACGAA,0.258
26,CTGGAGGA,-0.121

row,Sequence,PBM E-score
1,GCTTACCA,0.255
2,GCGGGCCC,-0.157
3,AAATAAAT,0.314
4,GGCTTCAA,-0.139
5,AGAACTAG,-0.146
6,CATGCCAG,-0.0523
7,CCCGCGTC,0.0369
8,AAAATTAG,0.269
9,GCGAGTTA,0.0928
10,ACTCGAGT,0.311
11,CTTGGCTA,0.134
12,ACTAGTTG,-0.0546
13,CTTACATA,0.278
14,ACGAATAC,0.132
15,ATCGTGCA,0.166
16,CTGGACGC,0.069
17,ACATTATG,0.0893
18,ATTTAGGA,0.0482
19,AGAGCCAG,-0.239
20,ACGAATAA,-0.0279
21,AACCGCGA,0.287
22,GGTCGACA,0.0882
23,CACAAATG,-0.0179
24,CACCGAAA,0.12
25,AGCGGGCC,-0.0503
26,ACCCGGCG,-0.12

row,Sequence,PBM E-score
1,AATTTTTC,0.145
2,ATAACGGA,0.155
3,AGACTCAG,0.0244
4,GGTCGCTA,-0.112
5,CACGATGC,-0.0719
6,ACACAGCG,0.251
7,CGGGGAAA,0.0522
8,AATCGACT,-0.039
9,TATACTAA,0.107
10,ACAACCAG,0.145
11,ACATGTAT,0.204
12,GTAAGCTA,0.298
13,GACTAACA,0.218
14,AGAGCTTC,-0.181
15,ACTGTAAT,0.111
16,TTGCACAA,0.0972
17,AATATTCG,0.273
18,CATTCAGG,-0.0709
19,CTGTCGGC,-0.107
20,ACTAATAG,0.325

# Reference: the supplement of paper PMC3334620
